D1 agonist = agonists of human D1 dopamine receptor; P21728; HEK293 T-REx D1 cells, calcium flux, agonist mode; activation, % at 2 µM; 360,000 compounds, 1% hits
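Tetracycline-induced HEK293 TREx D1 cells, force-coupled to calcium signalling, were dye-loaded with a no-wash calcium kit. Compound was pin-added after a 10 s baseline. Fluorescence was read kinetically at 1 cycle/s for 180 s, with calcium rises flagged as agonism.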
D1 potentiator = enhances dopamine response at the human D1 receptor; 360,000 compounds, 0.036% hits; HEK293 TREx D1 cells, calcium flux, dopamine EC20 potentiation; P21728; potentiation, % at 10 µM; in the data active = potentiation above about 30%
TRHR enhancer = allosteric enhancers of human TRH receptor | 360,000 compounds, 0.66% hits | AID 493056 | P34981 | enhancement, % at 2 µM | TRHR cells, fluo-8 calcium fluorescence, EC20 TRH enhancement; in the data active = enhancement above about 30%
Target sequence (P34981 whole entry, looked up): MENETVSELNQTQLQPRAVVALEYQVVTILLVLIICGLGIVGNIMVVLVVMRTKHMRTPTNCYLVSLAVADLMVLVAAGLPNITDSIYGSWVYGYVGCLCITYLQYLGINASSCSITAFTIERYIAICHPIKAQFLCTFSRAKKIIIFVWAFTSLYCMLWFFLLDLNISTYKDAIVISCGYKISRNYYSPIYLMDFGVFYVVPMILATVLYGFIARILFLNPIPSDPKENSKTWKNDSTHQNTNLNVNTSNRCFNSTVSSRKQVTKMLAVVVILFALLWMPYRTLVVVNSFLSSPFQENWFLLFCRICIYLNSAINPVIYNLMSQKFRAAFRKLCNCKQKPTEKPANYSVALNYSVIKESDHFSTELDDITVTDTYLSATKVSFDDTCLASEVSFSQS
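Enhancer read-out: after compound pinning and an initial kinetic agonist-mode read, an EC20 of TRH (10 nM final) was injected and fluo-8 calcium signal (Ex 480/Em 530) followed at 1 s/cycle for 100 cycles in TRHR-expressing cells.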
D1 antag = human D1 dopamine receptor antagonism. P21728. HEK293 TREx D1 cells, calcium flux, dopamine EC80; stronger effect = lower value. activity change, negative = inhibition, % at 10 µM. 360,000 compounds, 3.2% hits. AID 504652; in the data active = activity change below about -30%
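Tetracycline-induced HEK293 Trex D1 cells, force-coupled to calcium, dye-loaded; compounds added and read 180 s, then EC80 dopamine added and calcium flux tracked kinetically another 180 s.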
TRHR agonist = activates the human TRH receptor; P34981; TRHR cells, calcium flux fluo-8, FDSS agonist mode; activation, % at 2 µM; 360,000 compounds, 0.18% hits; AID 493084
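Read-out: compound-evoked intracellular calcium rise in TRHR cells, fluo-8 dye, kinetic FDSS fluorescence at 1 s/cycle following a 10-cycle baseline. Cells cultured overnight before dye loading (30 min–1.5 h, RT).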
Each line names hits and unclear results; the compound was inactive in the other large screens; ! = not active in a repeat. Rows were chosen to be rich in hits. Some 4.6% of all compounds tested hit in one or more screens of this group. Rule as the data show it, unless noted: active = activation above about 30%; inactive = the rest.

CCCN(CCC)C(=O)Cn1c(=O)n(-c2ccc(C)cc2)c(=O)c2ccc(C(=O)NCc3ccccc3Cl)cc21	D1 antag -66
O=C(NNS(=O)(=O)c1ccc(F)cc1)c1sccc1-n1cccc1	none
COc1ccc(C(=O)O)cc1NC(=S)NC(=O)CSc1ccc(Cl)cc1	D1 antag -74
O=C(CSc1nc2ccccc2c(=O)n1-c1ccc(F)cc1)Nc1ccc(Cl)c(S(=O)(=O)N2CCOCC2)c1	D1 antag -52
Cc1oc(C(C)(C)C)cc1C(=O)Nc1ccc2c(c1)OCO2	D1 antag -32
COc1ccc(-n2cccc2/C=C2\C(=N)N3N=C(c4ccco4)SC3=NC2=O)cc1	none
C=CCOc1ccc(/C=N\NC(N)=S)cc1	TRHR enhancer 33, D1 antag -62
CCc1ccc(/C=N/NC(=O)c2nnn(-c3nonc3N)c2C(C)C)cc1	D1 agonist 142, TRHR enhancer 41
O=C(NCc1cccc(F)c1)C1CCN(c2nc3ccccc3nc2C(F)(F)F)CC1	none
CCCNc1ncnc2onc(C)c12	none
COc1cc2[nH]c(Cl)c([N+](=O)[O-])c2cc1OC	D1 antag -30.6
CCCCOc1cccc(NC(=O)c2cccc(C(=O)Nc3cccc(OCCCC)c3)c2)c1	none
CCOC(=O)c1c(NC(=O)c2ccc(S(=O)(=O)N(C)C3CCCCC3)cc2)sc2c1CCN(C(C)C)C2	D1 agonist 55.8, TRHR agonist 31.5
COc1cccc(CNC(=O)c2cccc(NC(=O)CC3SC(N4CCCCC4)=NC3=O)c2)c1 (stereo not drawn)	TRHR enhancer 36
CCC1=NN2C(=N)/C(=C/c3cc(C)n(Cc4ccccc4)c3C)C(=O)N=C2S1	D1 agonist 66, D1 antag -51
CC1CCN(C(=O)c2cc(S(=O)(=O)N3CCCCC3)c[nH]2)CC1	D1 antag -33.3
COc1ccc(NC(=O)c2ccco2)cc1NC(=O)C(C)(C)Oc1ccc(Cl)cc1	none
O=C(CSc1ccc2ccccc2c1)Nc1ccncc1	none (no result: D1 antag)
COc1ccc(-c2noc(CSc3nc4ccccc4c(=O)n3-c3ccc(C)cc3)n2)cc1	TRHR enhancer 33.4
CN(C)c1ccc(-c2nc3ccccc3n2C)cc1	none
O=C(Nc1ccccc1F)c1cnc(N2CCCCC2)c2ccccc12	none
Nn1c(SCC(=O)N2CCc3ccccc3C2)nnc1-c1cccs1	none
Cc1cc(C)n2nc(SCC(=O)Nc3ccc(O)cc3)nc2n1	none
COc1cccc(C(=O)Nc2ccccc2C(=O)OCc2cc(=O)n3c(C)csc3n2)c1	none
CCn1c(CN2CCC(C)CC2)nc2cc(NC(=O)c3cccc([N+](=O)[O-])c3)ccc21	none
Cc1cc2c(cc1S(=O)(=O)C(C)CC(=O)NC1CCC(C)CC1)OCC(=O)N2 (stereo not drawn)	none
NC(=O)NC(Cc1ccccc1)c1ccccc1 (stereo not drawn)	none
Cc1cc(C)nc(NC(=O)/C=C/c2cccs2)c1	none
CCCN(C(=O)c1cc2c(=O)n(CC)c3ccccc3c2s1)c1ccccc1F	none
COc1ccc2c(c1)c(=O)c(S(=O)(=O)c1ccc(C)c(C)c1)cn2CC(=O)Nc1ccccc1	none
CC(Oc1ccccc1Cl)C(=O)Nc1ccc(S(=O)(=O)N2CCCC2)cc1 (stereo not drawn)	TRHR enhancer 34
CCOC(=O)c1c(NS(=O)(=O)c2cccc(OC)c2)sc2c1CCC2	D1 agonist 64
O=C(Nc1ccccc1)Nc1ccc2nnsc2c1	D1 agonist 32.7
CC(C)NC(=O)C(=O)NCCC1CCCCN1S(=O)(=O)c1cccs1 (stereo not drawn)	D1 antag -32
CCOc1ccc(NC(=O)COc2nsnc2N2CCCCC2)cc1	none
COc1cccc(CSc2nc3n(n2)C(c2cccs2)C(C(=O)Nc2ccccc2C)=C(C)N3)c1 (stereo not drawn)	none
CCOc1ccc(OCCC(=O)OCC(=O)N2CCN(S(=O)(=O)c3ccc(Cl)cc3)CC2)cc1	D1 antag -31.9
Cc1ccc(/C=C2\SC(=S)N(NS(=O)(=O)c3ccc(C)cc3)C2=O)cc1	none
c1ccc(-n2c(SCC3CCCCO3)nnc2-c2cccs2)cc1 (stereo not drawn)	D1 antag -32
CCOc1ccccc1N(C)C(=O)c1nn(-c2ccc(C)cc2)c(=O)c2c1c1ccccc1n2C	none
CCc1c(C)c2cc(Cl)c(O)c(CN(CC)CC)c2oc1=O	TRHR enhancer 38.1
Cc1ccc(N/C=C(\[N+](=O)[O-])S(=O)(=O)c2ccccc2)cc1	TRHR enhancer 31
Cc1c(C(=O)N/N=C/c2ccc(-c3ccccc3[N+](=O)[O-])o2)sc(N)c1C#N	D1 antag -62
Cc1csc(NC(=O)CSc2nnc(-c3ccoc3C)o2)n1	none
COc1cc(CNC2CCCC2)cc(Cl)c1OCc1ccccc1Cl	none
Cc1ccc(C)c(N2CCN(C(=O)NCc3noc4ccccc34)CC2)c1	D1 antag -41.9
Cc1cc(Cl)nc(-c2ccccc2)n1	none
CN(C)CCCNc1ncnc2c1cnn2-c1ccccc1	none
CC(=O)c1cccc(NC(=O)c2noc3c2CCCC3)c1	none
COc1cc(/C=C2\SC(=Nc3ccccc3)N(Cc3ccco3)C2=O)ccc1OC(C)C(=O)O (stereo not drawn)	none
CN(C)c1ccc(/C=C/C(=O)c2ccc3c(c2)OCO3)cc1	D1 agonist 455, TRHR agonist 121
O=C(Cn1c(=O)oc2cc(S(=O)(=O)N3CCCC3)ccc21)Nc1cccc(C(F)(F)F)c1	D1 antag -39
COc1ccccc1N1CCN(C(CNC(=O)C(=O)NCc2ccc(F)cc2)c2cccnc2)CC1 (stereo not drawn)	D1 agonist 33
COc1ccc(CCNC(=O)CN(c2cc([N+](=O)[O-])ccc2OC)S(C)(=O)=O)cc1OC	TRHR enhancer 32
NC(=O)OCC(COC(N)=O)c1ccccc1	D1 antag -39
CC(C)(C)NC(=O)NC(=O)CSc1ccc(S(=O)(=O)N2CCCCC2)cn1	D1 antag -39
COC(=O)CN(c1cc(C(F)(F)F)ccc1Cl)S(C)(=O)=O	D1 antag -39
CC(C)OCCCn1c(SCc2ccccc2C#N)nc2c(sc3ccccc32)c1=O	none
O=c1c2[nH]c3ccccc3c2nc(SCc2cccc(F)c2)n1-c1ccccc1	none
CS(=O)(=O)N(CC(=O)NCC1CCCO1)c1cc(Cl)cc(Cl)c1 (stereo not drawn)	D1 antag -49.9
S=C(NCCc1ccccc1)Nc1ccc(Cl)cc1Cl	D1 antag -33
Cc1cc(F)ccc1S(=O)(=O)Nc1ccc2oc3c(c2c1)CC(C)CC3 (stereo not drawn)	D1 agonist 36.8
CCN1CCN(c2cc(=O)n(C3CCCCC3)c(=O)[nH]2)CC1	TRHR enhancer 33.5
N#CC1=C(S)N(c2ccc(F)cc2)C(c2ccco2)NC1=O (stereo not drawn)	none

Screening data from PubChem.
